An excerpt weighted towards active compounds, which were near 10% of everything screened.
G9a inh = blocks human histone lysine methyltransferase G9a. Potency, µM (titrated, usually from 102 µM), usual class: inhibitors. G9a H3K9 monomethylation, AlphaScreen, 2 h. hit rate 8.8% among 350,000; further: nearly all actives have a fitted effect of over 75% in size
Target sequence (Q96KQ7 913-1193 limits assumed): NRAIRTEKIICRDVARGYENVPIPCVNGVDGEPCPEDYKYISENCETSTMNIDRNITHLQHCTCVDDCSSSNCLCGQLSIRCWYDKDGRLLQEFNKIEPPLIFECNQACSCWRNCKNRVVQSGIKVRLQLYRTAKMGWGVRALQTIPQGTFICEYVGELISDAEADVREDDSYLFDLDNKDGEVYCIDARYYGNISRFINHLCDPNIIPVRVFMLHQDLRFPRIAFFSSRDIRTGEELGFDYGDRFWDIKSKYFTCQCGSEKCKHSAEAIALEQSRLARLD
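Readings reflect AlphaScreen signal from monomethyl-H3K9 antibody detection. HMT at 20 nM; substrate b-H3K9 500 nM; cofactor SAM 20 uM; 2 h RT reaction; compounds tested as titrations in qHTS with 15 min preincubation.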
JMJD2A Tudor = inhibitors of human JMJD2A Tudor domain | O75164 | AlphaScreen JMJD2A-Tudor / H3K4me3 peptide binding | Potency, µM (doses to about 114 µM), usual class: inhibitors | hit rate 4.4% among 390,000; further: nearly all actives have a fitted effect of over 50% in size
GLS inh = inhibitors of human glutaminase (GLS) | GLS enzymatic activity, qHTS titration | Potency, µM (top dose mostly 45.5 µM), hits mostly inhibitors | hit rate 0.21% among 410,000 | AID 624170
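Assay buffer: 45 mM KH2PO4 pH 8.2, 0.02% Tween-20. hKGA acts on L-glutamine (1 mM solution added); product glutamate is reported by an oxidase/peroxidase Amplex Red coupling, with fluorescence taken at baseline and 30 min.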
BAZ2B block = inhibitors of human BAZ2B bromodomain; Q9UIF8; AlphaScreen BAZ2B-H3K14Ac peptide displacement; Potency, µM (doses to about 114 µM), usual class: inhibitors; hit rate 4.4% among 360,000; AID 504333; further: nearly all actives have a fitted effect of over 60% in size
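BAZ2B 50 nM plus b-H3(5-23)K14Ac 50 nM, PBS pH 7.4/0.01% Tween-20, 30 min RT; compound added (max 110 uM), 30 min RT; streptavidin donor/Ni-chelate acceptor beads 10 ug/mL final, 20 min dark; AlphaScreen read.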
HP1b binding inh = blocks HP1-beta chromodomain binding to methylated histone tails; hit rate 0.56% among 390,000; AID 540317; P83916; Potency, µM (doses to about 114 µM), most hits filed as inhibitors; AlphaScreen HP1-beta / biotin-H3K9me3 peptide binding; further: nearly all actives have a fitted effect of over 70% in size
Target sequence (P83916 whole entry, looked up): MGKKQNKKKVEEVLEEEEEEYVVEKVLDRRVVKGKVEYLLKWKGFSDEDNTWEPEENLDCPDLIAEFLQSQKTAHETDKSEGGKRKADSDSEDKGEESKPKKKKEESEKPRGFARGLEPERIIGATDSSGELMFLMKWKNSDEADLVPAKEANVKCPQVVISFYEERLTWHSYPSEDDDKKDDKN
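HP1-beta protein (50 nM final) preincubated 30 min at room temperature with biotinylated H3(1-18)K9me3 peptide (50 nM) in PBS pH 7.4, 0.01% Tween-20, then compound added for 30 min. AlphaScreen streptavidin donor/nickel chelate acceptor beads (10 ug/mL final), 30 min dark, luminescence read.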
Each line names hits and unclear results; the compound was inactive in the other large screens; ! = a repeat was not active. The call rests on the fitted dose curve; in most records, active means well fitted curve in the direction sought with a large enough effect; inconclusive means small, poorly fitted or top-dose-only effect, or another doubt; inactive means no such curve, though single readings can be large; an effect the other way counts as inactive or inconclusive.

Cc1ccc(CC(=O)NCCCc2ccccc2)cc1	none
Cc1ccc(-c2noc(C3CCCN(C(=O)C4CCCCC4)C3)n2)o1 (centres undefined)	G9a inh 11.2µM
COc1ccc(NC(=O)Cc2ccc(Cl)c(Cl)c2)cn1	BAZ2B block inconclusive
CC1CCN(C2=C(NS(=O)(=O)c3ccccc3)C(=O)c3ccccc3C2=O)CC1	G9a inh 3.98µM, JMJD2A Tudor 14.1µM, GLS inh inconclusive, BAZ2B block 6.31µM, HP1b binding inh 14.1µM
Cn1c(=O)n(C)c2cc(/C=N/NC(=S)NCc3ccccc3)ccc21	BAZ2B block inconclusive
O=C1NC(=O)/C(=C/c2cccc3ccccc23)S1	none
C=CCNC(=S)Nc1cccc(NC(=S)NCC=C)c1	none
Cc1ccc(NC(=S)NNC(=O)c2c([N+](=O)[O-])c(C)nn2C)cc1	none
Cc1c(-c2cc[n+]([O-])cc2)oc2ccc(Br)cc2c1=O	none (no result: JMJD2A Tudor, GLS inh, HP1b binding inh)
COc1cc(/C=N/NC(=O)c2nnn(-c3nonc3N)c2-c2cccs2)ccc1O	none
CCc1cc2ccccc2nc1SCC(=O)N1CCN(C(=O)c2ccco2)CC1	G9a inh 50µM, BAZ2B block inconclusive
O=C(Nc1cc2c(oc1=O)CCCC2=O)c1ccc(Cl)cc1	JMJD2A Tudor 14µM, GLS inh inconclusive, BAZ2B block 40µM
CC1=NN(c2ccc(Cl)c(C(=O)O)c2)C(=O)/C1=C\c1ccc(-c2ccc(C(=O)O)cc2)o1	G9a inh 8.91µM, JMJD2A Tudor inconclusive, GLS inh inconclusive, BAZ2B block 50.1µM
FC(F)(F)c1nc2ccccc2n2c(-c3ccc(Cl)cc3)nnc12	none
COc1ccc(N(C(=O)c2ccncc2)S(=O)(=O)c2ccc(F)cc2)cc1	none (no result: JMJD2A Tudor, GLS inh, HP1b binding inh)
COc1cc(OC)c(S(=O)(=O)NCc2ccco2)cc1S(=O)(=O)NCc1ccco1	none
Cc1cc(C(=O)N2CCCC(N3CCN(c4cccc(C(F)(F)F)c4)CC3)C2)c(C)o1 (centres undefined)	G9a inh 79µM
CCN(CC(=O)Nc1cc(Cl)ccc1C)C(=O)CCS(=O)(=O)c1ccc(C)cc1	G9a inh 50µM
O=C1NN(c2ccccc2)C(=O)/C1=C\c1cccn1-c1ccc(Cl)c([N+](=O)[O-])c1	JMJD2A Tudor inconclusive
CC1CN(C(=O)CCC(=O)NCc2ccccc2Cl)c2ccccc2S1 (centres undefined)	none
CC(C)(C)N1NC(=O)Nc2ccccc2C1=O	none
O=C(COC(=O)C1COc2ccccc2O1)NC(=O)Nc1ccc2c(c1)OCCO2 (centres undefined)	none
CCOC(=O)C1CCCN(C(=O)COC(=O)c2cc(=O)c3ccccc3o2)C1 (centres undefined)	none
CC(C)OC(=O)c1ccc(NCc2cc(O)ccc2O)cc1	JMJD2A Tudor 3.98µM, HP1b binding inh 39.8µM (no result: G9a inh, BAZ2B block)
O=c1[nH]c2ccccc2n2cnnc12	none
COc1ccc(N2C(=O)C(Cl)=C(Nc3ccccc3O)C2=O)cc1	G9a inh 3.5µM, JMJD2A Tudor 45µM, BAZ2B block inconclusive, HP1b binding inh 28µM
O=C(O)CC1S/C(=N/N=C/c2ccc(-c3ccc(Cl)c([N+](=O)[O-])c3)o2)NC1=O (centres undefined)	G9a inh inconclusive
Cc1ccc(C)c(NC(=O)COC(=O)CCc2ccc(S(=O)(=O)N3CCOCC3)cc2)c1	none
O=C(O)CC1S/C(=N/N=C/C=C/c2ccccc2)NC1=O (centres undefined)	G9a inh 7.9µM, JMJD2A Tudor 79µM, BAZ2B block 79µM
COc1ccc(CCC(=O)Nc2ccc(C)c([N+](=O)[O-])c2)cc1	G9a inh 10µM, JMJD2A Tudor inconclusive, BAZ2B block inconclusive
Cc1ccc2c(c1)C(=O)C(=O)N2CCOc1ccccc1	G9a inh 45µM, JMJD2A Tudor inconclusive, BAZ2B block inconclusive, HP1b binding inh inconclusive
CSc1nc(-c2ccco2)nn1C(=O)c1ccc(Cl)cc1	G9a inh 79µM (no result: JMJD2A Tudor, GLS inh, HP1b binding inh)
CC1CCCN(C2=C(NS(=O)(=O)c3ccc(Br)cc3)C(=O)c3ccccc3C2=O)C1 (centres undefined)	G9a inh inconclusive, JMJD2A Tudor 3.55µM, BAZ2B block 3.55µM, HP1b binding inh inconclusive
CCCCOc1ccc(CC(=O)NO)cc1	G9a inh 28.2µM!
COc1ccc(N2C(=O)C(Cl)=C(Oc3cccc(OC)c3)C2=O)cc1	G9a inh 6.3µM, JMJD2A Tudor inconclusive, GLS inh inconclusive, BAZ2B block 45µM, HP1b binding inh inconclusive
CS(=O)(=O)c1ccc(Cl)c(NC(=O)C2CC(=O)N(Cc3ccccc3)C2)c1 (centres undefined)	JMJD2A Tudor 89µM, BAZ2B block inconclusive
COc1cccc(/C=C2/C(=O)NN(c3ccc(F)cc3)C2=O)c1	G9a inh 44.7µM
COc1cc2c(cc1O)CCC1C2CC[C@]2(C)[C@@H](O)CC[C@@H]12 (some centres undefined)	G9a inh 40µM (no result: JMJD2A Tudor, GLS inh, BAZ2B block, HP1b binding inh)
CC(=O)c1cccc(NC(=O)c2nccnc2C(=O)O)c1	G9a inh inconclusive, JMJD2A Tudor 20µM
Cn1c(NCCCN2CCOCC2)nc2c1c(=O)n(Cc1ccc(Cl)cc1)c(=O)n2C	G9a inh inconclusive, GLS inh 15.8µM, BAZ2B block inconclusive
O=C(C(Br)=Cc1ccccc1)c1ccccc1	none (no result: G9a inh, BAZ2B block)
CCOc1ccc(-c2nc(C#N)c(N3CCN(C)CC3)o2)cc1	none
CC(C)OC(=O)c1cccc(C(=O)Oc2ccc(Br)cc2)n1	none
O=C(Nn1c(Cc2cccs2)nc2ccccc2c1=O)c1cccs1	G9a inh 50µM
CCCCN(CC)C(=O)c1cccc(Cl)c1	none
CCOC(=O)c1ccc(N=c2ssnc2Cl)cc1	G9a inh 1.8µM, JMJD2A Tudor 14µM, GLS inh 13µM, BAZ2B block 28µM, HP1b binding inh 7.9µM
Fc1ccc(CNc2ncnc3cc(Cl)ccc23)cc1	none
COCCCNC(=O)CSC1=Nc2ccccc2C2=NC(CCC(=O)NCc3ccc(OC)cc3)C(=O)N12 (centres undefined)	none
COc1ccc(C2CC(=O)C(C(c3ccc(O)cc3)C3C(=O)CC(c4ccc(OC)cc4)CC3=O)C(=O)C2)cc1 (centres undefined)	G9a inh 25µM (no result: JMJD2A Tudor, GLS inh, HP1b binding inh)

Screens (PubChem BioAssay)
